Experimental findings from PubChem BioAssay AID1851 (National Center for Advancing Translational Sciences (NCATS), 2009) are described below.

The campaign covered roughly 16,000 compounds. About 5,800 (36%) were called active. Inconclusive results (about 23%) are left out. The call rests on the fitted dose curve; in most records, active means well fitted curve in the direction sought with a large enough effect; inconclusive means small, poorly fitted or top-dose-only effect, or effect the other way; inactive means no such curve, though single readings can be large or run the other way. The list shows a part of the results.
On the % scale 0 is the no-effect control and ±100 the full control effect.

The target in the test is Cytochrome P450 2C19 (Homo sapiens) (UniProt P33261). As to the kind of experiment: Cytochrome panel assay with activity outcomes. As to conditions: recombinant CYP, pro-luciferin dealkylation, luminescence, p450-cyp2c19; series mostly up to 57.1 µM; activity, negative = inhibition: at the top concentration.
Chain of Cytochrome P450 2C19 (Homo sapiens) (P33261 whole entry, looked up): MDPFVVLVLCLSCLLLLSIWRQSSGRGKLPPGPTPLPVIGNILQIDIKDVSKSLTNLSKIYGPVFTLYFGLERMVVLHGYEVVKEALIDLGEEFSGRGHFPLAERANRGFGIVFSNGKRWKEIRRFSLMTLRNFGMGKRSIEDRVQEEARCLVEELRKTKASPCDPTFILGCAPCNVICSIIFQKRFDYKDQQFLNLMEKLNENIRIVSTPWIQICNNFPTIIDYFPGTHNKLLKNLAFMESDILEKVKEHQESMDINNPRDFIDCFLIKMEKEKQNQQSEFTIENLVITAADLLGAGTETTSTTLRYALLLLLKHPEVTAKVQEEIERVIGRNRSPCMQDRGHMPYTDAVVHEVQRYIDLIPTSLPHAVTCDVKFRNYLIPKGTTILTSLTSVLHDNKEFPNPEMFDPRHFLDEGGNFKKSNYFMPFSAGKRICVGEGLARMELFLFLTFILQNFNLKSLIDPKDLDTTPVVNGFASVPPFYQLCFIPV
The AC50 is the concentration at which the activity in the assay is half-maximal. As to `O=C(Nc1ccccc1Cl)c1ccccc1Cl`, the AC50 is 20 µM (active).
Same read-out and setting: under `Cc1c(C(=O)NC2CCCc3ccccc32)oc2ccc(S(=O)(=O)N3CCOCC3)cc12` (centres undefined) stands 11.2 µM (active); under `Cc1cccc(/C=N\Nc2cn[nH]c(=O)c2Cl)c1`, 10 µM (active).
As to `CN(C)Cc1ccccc1-c1nc(N(C)Cc2ccco2)c2ccccc2n1`, the “activity, negative = inhibition” value was -26.2% (inactive).
The same measure, in the same setting: under `CCNc1ncc2nc(-c3cccs3)c(=O)n(CCC#N)c2n1` stands -20.2% (inactive); under `CCOC(=O)c1ccc(S(=O)(=O)N2CCN(C)CC2)cc1`, -29.5% (inactive).
On the same count and under the same terms, next, `CC(=O)OCC(=O)[C@@]1(OC(C)=O)[C@H](C)C[C@H]2[C@@H]3C[C@H](F)C4=CC(=O)C=C[C@@]4(C)[C@]3(F)[C@H](O)C[C@@]21C`: -34.6% [at 25.6 µM] (inactive).
As to `CCCCCCN1Cc2ccccc2C1`, the AC50 was 10 µM (active).
With `CCOC(=O)c1c(C)[nH]c(C)c1C(=O)COC(=O)c1cccc(S(=O)(=O)N(CC)CC)c1`, the AC50 was 0.447 µM (active).
As to `Cc1ccc(CNC(=O)C2CC(c3ccccc3[N+](=O)[O-])=NO2)cc1` (centres undefined), the AC50 was 3.16 µM (active).
Still for that read-out and setting: next, `COc1ccccc1-c1nccc(NCc2cccnc2)n1`: 3.98 µM (active); `COc1ccc(NC(=O)NCc2cccn2C)c(OC)c1`: 6.31 µM (active).
Turning to `COc1ccc2[nH]cc(CCNc3ncncc3-c3cccc(NS(C)(=O)=O)c3)c2c1`, the AC50 was 5.01 µM (active).
On the same count and under the same terms, under `Cc1cccc(Cn2ncc(Cl)c(Cl)c2=O)c1` stands 8.91 µM (active).
In the case of `CC(C)(C)NC(=S)Nc1ccc(Nc2ccccc2)cc1`, the AC50 is 4.47 µM (active).
Consider `Cc1ccc(CN2C(=O)CCC2C(=O)NCc2cccnc2)cc1` (centres undefined), for which the AC50 is 22.4 µM (active).
For `Cc1cc(C)nc(SCC(=O)N/N=C\c2sccc2C)n1`, the concentration at half-maximal activity (AC50) was 5.01 µM (active).
The same measure, in the same setting: next, `COc1ccc(C(C(=O)NC2CCCC2)N(Cc2ccc(F)cc2)C(=O)c2ccn[nH]2)cc1OC` (centres undefined): 10 µM (active).
`Cc1ccccc1C(=O)NNC(=O)c1ccc(F)cc1`: the “activity, negative = inhibition” value is -21.3% (inactive).
For `COc1ccc(-n2nnnc2SCC(=O)Nc2ccccc2)cc1`, the AC50 is 3.98 µM (active).
Take `CCC(=O)[C@@]1(C)[C@H](C)C[C@@H]2[C@@H]3CCC4=CC(=O)C=C[C@@]4(C)[C@H]3[C@H](O)C[C@]21C`: the “activity, negative = inhibition” value was -27.9% [at 25.6 µM] (inactive).
The same measure, in the same setting: under `Cc1ccc(-n2c(SCc3ccc([N+](=O)[O-])cc3)nc3ccccc3c2=O)cc1` stands -12.2% (inactive).
On to `COc1ccc(Cn2c(SCc3ccccc3C)nc3cc(OC)c(OC)cc3c2=N)cc1`, for which the AC50 is 20 µM (active).
In the case of `CCc1cc2c(nc1CC)CCN(CC/C(C)=N/OC[C@@H](O)COCc1ccco1)C2`, the activity, negative = inhibition was -17.2% [at 11.4 µM] (inactive).
Same read-out and setting: under `NC(=O)N[C@H]1NC(=O)NC1=O` stands -5.57% [at 25.6 µM] (inactive).
`CC(Oc1ccc(O)cc1)(P(=O)(O)O)P(=O)(O)O`: the “activity, negative = inhibition” value was 29% (inactive).
With `O=[N+]([O-])c1ccc(/C=N/Nc2cc(Cl)nc(-c3ccccc3)n2)cc1`, the “activity, negative = inhibition” value was 17.3% (inactive).
On the same count and under the same terms, next, `Nc1nnc(CC(=O)N/N=C/c2cccc([N+](=O)[O-])c2)s1`: -11.2% (inactive).
Still for that read-out and setting: under `COc1ccc(NC(=O)N2CCCC3(CCN(C(=O)c4csnn4)CC3)C2)cc1` stands -7.72% (inactive); under `O=C(O)c1c[nH]c2c(ccc3[nH]cc(C(=O)O)c(=O)c32)c1=O`, -8.42% [at 11.4 µM] (inactive); under `COc1cccc([C@@H]2Oc3ccc(OC)cc3/C(=N/O[C@@H](C)c3cn([C@H]4COC[C@H]4O)nn3)[C@@H]2O)c1`, -35.4% [at 11.4 µM] (inactive).
For the compound `CN(C)c1ncnc2ccc(-c3ccccc3C(F)(F)F)cc12`, the concentration at half-maximal activity (AC50) was 3.98 µM (active).
With `O=C(c1cc(C(F)(F)F)cc(C(F)(F)F)c1)N1CCC[C@@]2(CCN(c3ccncc3)C2)C1`, the “activity, negative = inhibition” value is 0.411% (inactive).
`Cc1ccc(S(=O)(=O)N[C@H]2COC(=O)[C@@H](C)COC(=O)[C@H](C)NC(=O)C/C=C\[C@H]2C)cc1`: the activity, negative = inhibition is 9.82% [at 11.4 µM] (inactive).
The same measure, in the same setting: under `CCC(=O)NC(NCC1CCCO1)C(Cl)(Cl)Cl` (centres undefined) stands -28.2% (inactive).
As to `CC[N+](CC)(CC)CC`, the “activity, negative = inhibition” value was -13.4% (inactive).
Still for that read-out and setting: under `COc1ccc(S(=O)(=O)NCCC(=O)NCc2ccc(F)cc2)cc1` stands -27.1% (inactive).
Take `COc1ccc2c(c1)N(CC[C@H]1CCCCN1C)c1ccccc1S2`: the activity, negative = inhibition was -12% [at 11.4 µM] (inactive).
Regarding `CCCC[C@]1(C2CCCC2)Cc2cc(OCC(=O)O)c(Cl)c(Cl)c2C1=O`, the “activity, negative = inhibition” value is 14.2% (inactive).
Turning to `COc1cccc(-c2ccc3ncnc(NCc4cnc(C)cn4)c3c2)c1`, the concentration at half-maximal activity (AC50) was 15.8 µM (active).
The same measure, in the same setting: under `O=C(CSCc1ccccc1Cl)NN1C(=O)c2ccccc2C1=O` stands 10 µM (active).
As to `O=c1c2ccccc2nc2n1CCC2`, the “activity, negative = inhibition” value was -19.1% (inactive).
Take `Cc1sc(NC(=O)c2ccco2)c(C(c2cccnc2)N2CCN(C)CC2)c1C` (centres undefined): the AC50 was 20 µM (active).
On to `Cc1cccc(CNc2nc(-c3ccoc3)nc3ccccc23)c1`, for which the AC50 is 7.94 µM (active).
The same measure, in the same setting: under `O=C(Oc1ccc2ccccc2c1Br)N1CCCCCC1` stands 1.78 µM (active).
Consider `Cc1cc2c(cc1S(N)(=O)=O)S(=O)(=O)CCC2`, for which the “activity, negative = inhibition” value is 13.4% [at 25.6 µM] (inactive).
On the same count and under the same terms, next, `COCCCNC(=O)CCC(=O)Nc1ccc2nc(N3CCOCC3)cc(C)c2c1`: 30.1% (inactive).
With `COCC(=O)N1CCN(c2ccc([N+](=O)[O-])cc2)CC1`, the “activity, negative = inhibition” value is -7.34% (inactive).
Turning to `O=C(COc1ccccc1Cl)Nc1cc(Cl)ccc1Oc1ccccc1`, the AC50 is 1 µM (active).
